High-throughput results (PubChem BioAssay)
HP1b binding inh – inhibitors of HP1-beta chromodomain binding to methylated histone tails; P83916; AlphaScreen HP1-beta / biotin-H3K9me3 peptide binding; Potency, µM (titrated, usually from 114 µM), inactives show at the highest dose activity change, negative = inhibition, usual class: inhibitors; 390,000 compounds, 0.56% hits; also: potency is read from the fitted curve at half-maximal effect; nearly all actives have a fitted effect of over 70% in size
Target sequence (P83916 whole entry, looked up): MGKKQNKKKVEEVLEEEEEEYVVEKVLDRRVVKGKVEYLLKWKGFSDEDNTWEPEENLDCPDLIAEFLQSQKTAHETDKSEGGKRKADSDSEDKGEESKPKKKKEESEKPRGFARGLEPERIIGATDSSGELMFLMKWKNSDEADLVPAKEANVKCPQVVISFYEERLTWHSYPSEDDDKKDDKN
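HP1-beta protein (50 nM final) preincubated 30 min at room temperature with biotinylated H3(1-18)K9me3 peptide (50 nM) in PBS pH 7.4, 0.01% Tween-20, then compound added for 30 min. AlphaScreen streptavidin donor/nickel chelate acceptor beads (10 ug/mL final), 30 min dark, luminescence read.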
Six1-Eya2 inh – Six1/Eya2 interaction inhibition | AlphaScreen GST-Six1/His-Eya2 binding, biochemical; hits give low values | 360,000 compounds, 0.56% hits | Q15475+O00167 | AID 651725 | activity change, % (no concentration beside the values); in the data active = activity change below about -65%; inconclusive = mostly about -30% to -63%; also: % is scaled to controls: 0 for no effect and ±100 for the full control effect
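Compounds are tested against tagged Six1 and Eya2 proteins bridged by glutathione donor and nickel acceptor beads; after a one-hour incubation at 37 °C without light, AlphaScreen emission is recorded.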
BAZ2B block – blocks human BAZ2B | Q9UIF8 | AlphaScreen BAZ2B-H3K14Ac peptide displacement | Potency, µM (titrated, usually from 114 µM), inactives show at the top dose activity change, negative = inhibition, hits mostly inhibitors | 360,000 compounds, 4.4% hits; also: potency is read from the fitted curve at half-maximal effect; % is scaled to controls: 0 for no effect and ±100 for the full control effect; nearly all actives have a fitted effect of over 60% in size
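Complex of BAZ2B and biotin-H3K14Ac (50 nM apiece) forms over 30 min at RT, then faces library compounds up to 110 uM for another 30 min; AlphaScreen beads added, 20 min dark incubation, luminescence read.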
JMJD2A Tudor inh – inhibitors of human JMJD2A Tudor domain; O75164; AlphaScreen JMJD2A-Tudor / H3K4me3 peptide binding; Potency, µM (series often up to 114 µM), for inactives: top-dose activity change, negative = inhibition, usual class: inhibitors; 390,000 compounds, 4.4% hits; AID 504339; also: potency is read from the fitted curve at half-maximal effect; % is scaled to controls: 0 for no effect and ±100 for the full control effect; nearly all actives have a fitted effect of over 50% in size
G9a inh-1 – blocks human histone lysine methyltransferase G9a. Q96KQ7. G9a H3K9 monomethylation, AlphaScreen, 2 h. Potency, µM (highest dose often 102 µM), inactives show top-dose activity, negative = inhibition, most hits filed as inhibitors. 350,000 compounds, 8.8% hits; also: potency is read from the fitted curve at half-maximal effect; % is scaled to controls: 0 for no effect and ±100 for the full control effect; nearly all actives have a fitted effect of over 75% in size
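Readings reflect AlphaScreen signal from monomethyl-H3K9 antibody detection. HMT at 20 nM; substrate b-H3K9 500 nM; cofactor SAM 20 uM; 2 h RT reaction; compounds tested as titrations in qHTS with 15 min preincubation.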
CtBP-E1A inh – CtBP/E1A binding inhibition; 340,000 compounds, 0.49% hits; activity change, % (concentration not given with the values); AlphaScreen GST-E1A/His-CtBP binding, 1536-well; hits give low values; in the data active = activity change below about -65%; inconclusive = mostly about -30% to -63%; also: % is scaled to controls: 0 for no effect and ±100 for the full control effect
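Homogeneous bead-based format: GST-tagged E1A captured on glutathione donor beads, His-tagged CtBP on nickel acceptor beads; compounds precede bead addition by 2 h at 37 °C.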
JMJD2E inh – confirmation of inhibitors of human JMJD2E demethylase | shares compounds with JMJD2A Tudor inh | Recombinant JMJD2E, FDH-coupled NADH fluorescence (FDH is formaldehyde dehydrogenase) | Potency, µM (doses to about 56.8 µM), for the others: at the top dose activity change, negative = inhibition, actives largely listed as inhibitors | 140 compounds, 93% hits
FDH counter – blocks Pseudomonas putida formaldehyde dehydrogenase, flagging JMJD2E artifacts; shares compounds with JMJD2A Tudor inh; FDH enzyme assay, NADH fluorescence kinetic; Potency, µM (top dose mostly 56.7 µM), without a hit: at the top dose activity, negative = inhibition, actives largely listed as inhibitors; 140 compounds, 10% hits; AID 2680
G9a inh-2 – inhibits human G9a histone lysine methyltransferase, hit confirmation. G9a H3K9 monomethylation, AlphaScreen, 2 h. Potency, µM, actives largely listed as inhibitors. shares compounds with JMJD2A Tudor inh. AID 588344. 370 compounds, 89% hits; also: potency is read from the fitted curve at half-maximal effect; nearly all actives have a fitted effect of over 65% in size
Active calls of the source: *; u = inconclusive; x = no result given; [ ] = dose if it differs, or a comment. The list is not random: actives were taken first. Their share in the collection is about 10%. Unless noted, calls follow the shape of the dose curve; as a rule, active = well fitted curve in the direction sought with a large enough effect; inconclusive = small, poorly fitted or top-dose-only effect, or another doubt; inactive = no such curve, though single readings can be large; an effect the other way counts as inactive or inconclusive.

SMILES	HP1b binding inh	Six1-Eya2 inh	BAZ2B block	JMJD2A Tudor inh	G9a inh-1	CtBP-E1A inh	G9a inh-2	others
COc1ccc(C(=O)Cc2cc(OC)c(OC)cc2[N+](=O)[O-])cc1	24%	1	0%	-7%	8%[59 µM]	12	x
CCN(CC)c1ccc(NC(=O)c2cc(Cl)ccc2OC)cc1	35µM*	-66*	u	45µM*	2.5µM*	u	1.4*
O=[S+]([O-])(c1ccc2c(c1)OCCO2)N1CCN([S+](=O)([O-])c2cc(Cl)ccc2F)CC1	x	x	x	-11%	x	x	x
O=c1cnc2cnc(OCc3ccccc3)nc2n1Cc1ccc(F)cc1	x	x	x	x	3%[12.7 µM]	x	x
O=C(Sc1nnnn1C1CCCCC1)c1cccs1	x	x	u	x	u	x	0.71*
CC(=O)c1ccc(NC(=O)CSc2ccc(-c3cccs3)nn2)cc1	28%	x	-21%	u	2.8µM*	x	6.3*
Oc1ccc(NCc2ccccc2OCc2ccccc2F)cc1	u	-4	45µM*	56µM*	3.2µM*	u	x	JMJD2E inh=20µM*;FDH counter=u
